# Article PMC7862700, “An all-to-all approach to the identification of sequence-specific readers for epigenetic DNA modifications on cytosine”
# Tests used:
# Assay in all cases: DAPPL (digital affinity profiling via proximity ligation, sequencing); 10 mM Tris-HCl pH 7.5, 50 mM NaCl, 1 mM DTT, 4% glycerol, room temperature, 30 min; GST-TFs on glutathione beads, 16-mer random dsDNA library, 0.1% formaldehyde crosslink after washing; high values mean tight binding
# [1] = molecular target: T1, FEV (Homo sapiens, UniProt Q99581 1-238); conditions: protein: recombinant; tags: N-terminal GST; dsDNA, one strand shown
# T1 sequence: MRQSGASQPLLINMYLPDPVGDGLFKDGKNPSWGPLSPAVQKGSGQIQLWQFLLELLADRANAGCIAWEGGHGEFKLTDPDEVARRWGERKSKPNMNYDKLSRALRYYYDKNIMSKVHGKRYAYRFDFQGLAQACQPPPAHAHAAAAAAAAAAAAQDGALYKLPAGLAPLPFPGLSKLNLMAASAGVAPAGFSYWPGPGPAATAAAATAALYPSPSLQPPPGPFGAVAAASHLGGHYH
# In short: (§1)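 In yeast, human transcription factors were expressed with a GST fusion, then pulled down on glutathione beads and given DNA barcodes. Pooled with a tag-only sample, they were exposed to 200 nmole of a 16-mer random double-stranded DNA library (Tris/NaCl/DTT/glycerol buffer, room temperature, 30 min), washed, crosslinked with 0.1% formaldehyde, proximity-ligated using BsaI/T4 ligase for 1 h at 37 °C, PCR-amplified and read on an Illumina NextSeq500. Each hexamer's frequency of reads for a factor, divided by the matching frequency for the tag-only sample, gives the binding signal.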
# [2] = molecular target: ETV5 (Homo sapiens, UniProt P41161 1-510); conditions: protein: recombinant; tags: N-terminal GST; dsDNA, one strand shown
# In short: as §1
# [3] = molecular target: HSF1 (Homo sapiens, UniProt Q00613 1-529); conditions: protein: recombinant; tags: N-terminal GST; chain copies: 3; dsDNA, one strand shown
# In short: as §1
# [4] = molecular target: T2, SPIC (Homo sapiens, UniProt Q8N5J4 1-248); conditions: protein: recombinant; tags: N-terminal GST; dsDNA, one strand shown
# T2 sequence: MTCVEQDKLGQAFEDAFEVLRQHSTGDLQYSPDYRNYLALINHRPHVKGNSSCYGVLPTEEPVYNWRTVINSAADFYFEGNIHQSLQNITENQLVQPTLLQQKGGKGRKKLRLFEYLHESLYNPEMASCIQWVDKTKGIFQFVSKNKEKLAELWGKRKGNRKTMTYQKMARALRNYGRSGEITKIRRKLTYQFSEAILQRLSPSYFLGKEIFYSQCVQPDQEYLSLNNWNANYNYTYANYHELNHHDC
# In short: as §1
# [5] = molecular target: ELF4 (Homo sapiens, UniProt Q99607 1-663); conditions: protein: recombinant; tags: N-terminal GST; dsDNA, one strand shown
# In short: as §1
# [6] = molecular target: T3, ELK4 (Homo sapiens, UniProt P28324-2 1-405); conditions: protein: recombinant; tags: N-terminal GST; dsDNA, one strand shown
# T3 sequence: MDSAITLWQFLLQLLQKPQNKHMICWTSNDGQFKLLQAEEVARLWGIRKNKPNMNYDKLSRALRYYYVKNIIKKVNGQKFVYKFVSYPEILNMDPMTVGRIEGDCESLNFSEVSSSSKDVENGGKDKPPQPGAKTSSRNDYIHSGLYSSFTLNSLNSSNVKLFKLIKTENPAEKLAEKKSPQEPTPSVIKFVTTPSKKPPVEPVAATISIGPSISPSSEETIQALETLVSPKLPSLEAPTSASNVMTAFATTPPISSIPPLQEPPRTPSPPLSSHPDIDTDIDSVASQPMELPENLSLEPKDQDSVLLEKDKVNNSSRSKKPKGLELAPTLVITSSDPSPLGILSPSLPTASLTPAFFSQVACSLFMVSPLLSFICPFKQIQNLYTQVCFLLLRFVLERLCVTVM
# In short: as §1
# [7] = molecular target: T4, ETV2 (Homo sapiens, UniProt O00321 1-342); conditions: protein: recombinant; tags: N-terminal GST; dsDNA, one strand shown
# T4 sequence: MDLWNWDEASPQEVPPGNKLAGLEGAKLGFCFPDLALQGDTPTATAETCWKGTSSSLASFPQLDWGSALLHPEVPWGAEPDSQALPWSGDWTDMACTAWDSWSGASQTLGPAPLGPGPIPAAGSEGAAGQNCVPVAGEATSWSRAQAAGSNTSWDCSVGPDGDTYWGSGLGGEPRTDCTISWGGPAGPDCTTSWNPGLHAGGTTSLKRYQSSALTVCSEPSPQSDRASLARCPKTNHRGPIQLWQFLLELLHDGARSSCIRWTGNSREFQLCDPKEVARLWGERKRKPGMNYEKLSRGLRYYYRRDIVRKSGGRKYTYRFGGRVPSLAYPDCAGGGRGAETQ
# In short: as §1
# [8] = molecular target: T5, ELF3 (Homo sapiens, UniProt P78545 1-371); conditions: protein: recombinant; tags: N-terminal GST; dsDNA, one strand shown
# T5 sequence: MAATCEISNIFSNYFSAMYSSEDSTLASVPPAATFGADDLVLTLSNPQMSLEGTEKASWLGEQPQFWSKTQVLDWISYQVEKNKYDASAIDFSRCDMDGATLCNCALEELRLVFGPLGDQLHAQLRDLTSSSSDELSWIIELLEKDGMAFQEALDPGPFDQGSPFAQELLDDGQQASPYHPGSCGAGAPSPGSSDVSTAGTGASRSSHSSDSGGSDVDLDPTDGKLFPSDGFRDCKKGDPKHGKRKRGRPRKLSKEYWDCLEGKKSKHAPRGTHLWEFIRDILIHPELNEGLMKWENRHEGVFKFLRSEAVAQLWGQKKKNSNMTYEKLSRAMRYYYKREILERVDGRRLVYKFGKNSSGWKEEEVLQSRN
# In short: as §1
# [9] = molecular target: CRX (Homo sapiens, UniProt O43186 1-299); conditions: protein: recombinant; tags: N-terminal GST; dsDNA, one strand shown
# In short: as §1
# [10] = molecular target: ETV1 (Homo sapiens, UniProt P50549 1-477); conditions: protein: recombinant; tags: N-terminal GST; dsDNA, one strand shown
# In short: as §1
# Chain of HSF1 (Q00613 whole entry): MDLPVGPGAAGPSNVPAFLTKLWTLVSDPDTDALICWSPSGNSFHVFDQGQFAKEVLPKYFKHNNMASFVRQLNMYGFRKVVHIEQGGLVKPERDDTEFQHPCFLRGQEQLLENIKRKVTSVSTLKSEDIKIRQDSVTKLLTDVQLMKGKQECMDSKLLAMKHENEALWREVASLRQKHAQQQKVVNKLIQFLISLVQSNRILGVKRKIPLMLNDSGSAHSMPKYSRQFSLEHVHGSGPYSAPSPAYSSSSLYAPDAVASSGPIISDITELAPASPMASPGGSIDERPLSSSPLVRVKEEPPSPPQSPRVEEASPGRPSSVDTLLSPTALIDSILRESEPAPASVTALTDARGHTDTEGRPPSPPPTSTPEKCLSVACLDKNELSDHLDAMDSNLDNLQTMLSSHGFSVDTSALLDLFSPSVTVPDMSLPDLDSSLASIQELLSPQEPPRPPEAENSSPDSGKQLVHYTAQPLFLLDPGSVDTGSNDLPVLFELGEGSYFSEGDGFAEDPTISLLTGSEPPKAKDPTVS
# Chain of ETV1 (P50549 whole entry): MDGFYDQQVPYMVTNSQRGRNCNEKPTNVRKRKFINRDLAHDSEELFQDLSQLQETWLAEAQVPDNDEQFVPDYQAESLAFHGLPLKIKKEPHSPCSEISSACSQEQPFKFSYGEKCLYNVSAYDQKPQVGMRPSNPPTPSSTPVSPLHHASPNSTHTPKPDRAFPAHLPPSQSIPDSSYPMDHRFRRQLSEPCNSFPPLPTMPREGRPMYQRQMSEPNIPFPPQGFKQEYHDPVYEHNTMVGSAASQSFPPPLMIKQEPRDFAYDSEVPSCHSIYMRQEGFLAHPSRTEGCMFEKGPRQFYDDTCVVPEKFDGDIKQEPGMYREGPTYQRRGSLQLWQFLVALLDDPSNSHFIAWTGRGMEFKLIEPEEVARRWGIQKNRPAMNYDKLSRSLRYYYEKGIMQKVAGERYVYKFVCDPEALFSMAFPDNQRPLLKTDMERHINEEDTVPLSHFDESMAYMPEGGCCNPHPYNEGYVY
# Chain of ETV5 (P41161 whole entry): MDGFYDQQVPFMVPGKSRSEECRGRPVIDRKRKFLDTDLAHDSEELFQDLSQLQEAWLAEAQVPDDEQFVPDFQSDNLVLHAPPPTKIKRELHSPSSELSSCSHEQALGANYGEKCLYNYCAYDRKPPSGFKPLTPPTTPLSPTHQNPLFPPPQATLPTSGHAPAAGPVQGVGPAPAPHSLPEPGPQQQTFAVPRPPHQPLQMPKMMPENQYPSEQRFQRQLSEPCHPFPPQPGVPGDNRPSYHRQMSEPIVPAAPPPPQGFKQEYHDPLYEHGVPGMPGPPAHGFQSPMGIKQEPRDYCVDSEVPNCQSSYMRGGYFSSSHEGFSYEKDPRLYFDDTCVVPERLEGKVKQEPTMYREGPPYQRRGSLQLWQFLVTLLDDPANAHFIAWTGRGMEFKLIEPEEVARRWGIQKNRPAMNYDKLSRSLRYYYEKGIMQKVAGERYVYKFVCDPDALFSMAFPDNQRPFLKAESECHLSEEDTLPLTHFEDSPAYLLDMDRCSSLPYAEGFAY
# Chain of CRX (O43186 whole entry): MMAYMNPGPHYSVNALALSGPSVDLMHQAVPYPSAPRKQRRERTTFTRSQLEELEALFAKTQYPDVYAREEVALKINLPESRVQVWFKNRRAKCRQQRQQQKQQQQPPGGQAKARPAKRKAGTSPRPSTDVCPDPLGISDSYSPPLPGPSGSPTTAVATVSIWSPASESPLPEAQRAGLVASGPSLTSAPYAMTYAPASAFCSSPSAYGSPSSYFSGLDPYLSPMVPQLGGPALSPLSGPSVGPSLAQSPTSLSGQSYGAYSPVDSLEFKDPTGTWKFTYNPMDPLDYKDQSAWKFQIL
# Chain of ELF4 (Q99607 whole entry): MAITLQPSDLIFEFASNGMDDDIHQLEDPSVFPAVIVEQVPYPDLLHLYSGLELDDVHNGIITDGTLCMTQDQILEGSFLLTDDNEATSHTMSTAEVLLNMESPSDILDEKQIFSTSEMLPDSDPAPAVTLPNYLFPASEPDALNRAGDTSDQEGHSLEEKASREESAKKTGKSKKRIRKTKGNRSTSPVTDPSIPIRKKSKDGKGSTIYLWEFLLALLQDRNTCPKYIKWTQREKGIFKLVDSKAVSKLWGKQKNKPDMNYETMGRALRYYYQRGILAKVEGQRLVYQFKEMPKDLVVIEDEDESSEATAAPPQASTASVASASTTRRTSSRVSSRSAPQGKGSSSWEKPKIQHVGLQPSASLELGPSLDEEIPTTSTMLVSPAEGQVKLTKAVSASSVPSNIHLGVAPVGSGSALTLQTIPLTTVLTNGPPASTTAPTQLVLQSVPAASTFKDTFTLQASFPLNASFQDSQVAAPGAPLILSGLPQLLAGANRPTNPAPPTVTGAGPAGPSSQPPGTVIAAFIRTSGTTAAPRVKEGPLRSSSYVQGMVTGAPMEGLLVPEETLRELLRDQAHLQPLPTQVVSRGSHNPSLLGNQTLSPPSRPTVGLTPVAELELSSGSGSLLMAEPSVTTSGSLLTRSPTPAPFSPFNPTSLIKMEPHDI
sequence,measurement,setting,value
ACGTTC,binding signal,[1],"1.3 fold enrichment (6-mer frequency, TF over GST control)"
same,binding signal,[2],"1.27 fold enrichment (6-mer frequency, TF over GST control)"
same,binding signal,[3],"1.94 fold enrichment (6-mer frequency, TF over GST control)"
same,binding signal,[4],"1.21 fold enrichment (6-mer frequency, TF over GST control)"
same,binding signal,[5],"1.42 fold enrichment (6-mer frequency, TF over GST control)"
same,binding signal,[6],"1.29 fold enrichment (6-mer frequency, TF over GST control)"
same,binding signal,[7],"1.25 fold enrichment (6-mer frequency, TF over GST control)"
same,binding signal,[8],"1.25 fold enrichment (6-mer frequency, TF over GST control)"
same,binding signal,[9],"1.28 fold enrichment (6-mer frequency, TF over GST control)"
same,binding signal,[10],"1.28 fold enrichment (6-mer frequency, TF over GST control)"
